rRNA inh HTS – selective bacterial rRNA inhibition in E. coli. GFP signal change (wild-type ribosome), % (concentration not given with the values). E. coli WT GFP vs humanized-ribosome RFP mutants, fluorescence, 24 h; stronger effect = lower value; DMSO median 0, no signal -100. AID 720706. hit rate 1.6% among 350,000;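 active means significant combined selectivity score with lowered wild-type GFP, culture density cut under 30%, mutant RFP and density less affected; inactive means any of these conditions unmet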
NSD2 HMT inh – inhibitors of human histone methyltransferase NSD2 | O96028 | NSD2 peptide methylation, AlphaScreen, 120 min | inhibition, % at 12.5 µM | hit rate 0.54% among 310,000 | AID 743445; in the data active means inhibition above about 50%
Target sequence (O96028 whole entry, looked up): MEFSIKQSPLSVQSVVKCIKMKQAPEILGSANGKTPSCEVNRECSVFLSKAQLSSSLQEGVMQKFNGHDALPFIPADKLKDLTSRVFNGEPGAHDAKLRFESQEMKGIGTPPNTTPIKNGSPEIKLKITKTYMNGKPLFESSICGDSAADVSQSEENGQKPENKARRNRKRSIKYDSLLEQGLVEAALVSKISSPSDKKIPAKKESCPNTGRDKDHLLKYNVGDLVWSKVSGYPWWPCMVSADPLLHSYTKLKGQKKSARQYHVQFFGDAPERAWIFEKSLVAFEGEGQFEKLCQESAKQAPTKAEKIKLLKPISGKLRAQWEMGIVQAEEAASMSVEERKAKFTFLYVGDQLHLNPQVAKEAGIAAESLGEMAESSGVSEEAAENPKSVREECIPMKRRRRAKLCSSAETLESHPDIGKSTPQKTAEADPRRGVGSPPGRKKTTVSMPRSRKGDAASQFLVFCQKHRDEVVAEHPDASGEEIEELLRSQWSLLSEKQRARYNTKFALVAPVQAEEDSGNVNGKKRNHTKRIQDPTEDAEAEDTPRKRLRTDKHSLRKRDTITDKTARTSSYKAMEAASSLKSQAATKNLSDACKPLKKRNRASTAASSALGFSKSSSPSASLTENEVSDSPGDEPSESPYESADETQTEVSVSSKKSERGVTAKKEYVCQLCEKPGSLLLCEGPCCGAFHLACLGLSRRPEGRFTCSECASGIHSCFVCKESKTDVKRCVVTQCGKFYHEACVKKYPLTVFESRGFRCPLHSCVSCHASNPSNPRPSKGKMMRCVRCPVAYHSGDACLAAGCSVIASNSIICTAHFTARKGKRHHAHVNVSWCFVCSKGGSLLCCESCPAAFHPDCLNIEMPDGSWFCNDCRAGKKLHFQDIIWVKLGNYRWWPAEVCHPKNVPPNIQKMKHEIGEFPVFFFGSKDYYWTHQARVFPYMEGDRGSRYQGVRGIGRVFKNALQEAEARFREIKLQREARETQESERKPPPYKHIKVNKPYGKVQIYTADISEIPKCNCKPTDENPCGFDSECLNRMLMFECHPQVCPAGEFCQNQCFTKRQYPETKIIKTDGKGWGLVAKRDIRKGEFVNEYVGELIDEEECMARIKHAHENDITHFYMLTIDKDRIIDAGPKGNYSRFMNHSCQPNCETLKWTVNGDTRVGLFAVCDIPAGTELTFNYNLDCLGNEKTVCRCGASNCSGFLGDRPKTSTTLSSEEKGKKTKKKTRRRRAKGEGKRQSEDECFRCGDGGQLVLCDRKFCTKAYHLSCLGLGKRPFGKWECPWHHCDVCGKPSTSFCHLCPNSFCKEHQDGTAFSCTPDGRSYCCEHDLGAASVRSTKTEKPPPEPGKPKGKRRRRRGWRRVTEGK
RAD52 anneal inh – RAD52 (human) annealing inhibition | recombinant RAD52 DNA annealing, FRET fluorescence | inhibition, % at 18.7 µM | hit rate 0.46% among 360,000 | AID 651710;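 active means every replicate showing at least 50% inhibition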
CASP6 VEID inh – blocks human caspase-6 cleavage activity | hit rate 0.53% among 350,000 | purified caspase-6, Z-VEID-R110 cleavage fluorescence | AID 686996 | inhibition, % at 12.5 µM | P55212;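 active means mean inhibition across replicates at least about 35%, with every replicate also reaching that limit, limit read from the data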;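 further: 0% = median of neutral control wells and 100% = no fluorescence left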
MLL AF4-AF9 inh – MLL-AF4/AF9 protein interaction inhibition; P42568; AlphaScreen, biotin-AF4 peptide binding to FLAG-AF9; inhibition, % at 10 µM; hit rate 0.47% among 350,000;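 active means every replicate reaching a set inhibition limit, whatever the replicate mean, cut at about 25% in these data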;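 further: 0% = plate neutral control median and 100% = total signal loss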
AlphaScreen art – AlphaScreen assay artifact in NSD2 counter-screen. shares compounds with NSD2 HMT inh. AlphaScreen artifact counterscreen, preloaded methylated H4 peptide. AC35, µM (series often up to 10 µM), without a hit: at the top dose activity change, negative = signal loss. hit rate 9.4% among 1,500. AID 1053174; call rule not given here
* hit, by the source's call; i = inactive; / = no result shown. An excerpt weighted towards active compounds, which were near 2.5% of everything screened.

SMILES | rRNA inh HTS | NSD2 HMT inh | RAD52 anneal inh | CASP6 VEID inh | MLL AF4-AF9 inh | AlphaScreen art
COc1ccc(/C=C/C(=O)c2ccc(O)cc2)cc1CN1CCOCC1 | / | 4 | / | / | / | /
CC(=O)Nc1ccc(C(=O)OCC(=O)/C(C#N)=C(\C)N)cc1 | 8 | 74* | -13 | 2 | -1 | -4%
O=C(N/N=C/c1cc2c(cc1[N+](=O)[O-])OCO2)c1ccccn1 | 7 | 53* | -20 | 5 | 11 | -4%
Clc1cccc(N2CCN(CCCN3CCN(c4ccccc4)CC3)CC2)c1 | -11 | 53* | 6 | -2 | 16 | -17%
Cc1ccccc1Nc1nc(N)nc(CSc2nnc3sc4ccccc4n23)n1 | / | 66* | / | / | / | 4%
Cc1[nH]n(-c2ccccc2)c(=O)c1C(C[N+](=O)[O-])c1ccc(F)cc1 (centres undefined) | / | 65* | / | / | / | -2%
CCN(CC)C1CCN(c2nc3nonc3nc2NCCOC)C1 (centres undefined) | 3 | 75* | -2 | -2 | 3 | -2%
COc1cc(CO)cc(I)c1O[C@H]1C=C(C(=O)NCCO)C[C@@H](NCc2ccccc2F)[C@@H]1O | / | / | 6 | 7 | -3 | /
O=C(O)CSc1cc(NS(=O)(=O)c2ccc(Br)cc2)c2ccccc2c1O | -20 | 107* | -20 | 95* | -1 | -6%
Cc1cc(C)nc(N2CCC(C(=O)N(C)CCc3ccccc3)CC2)n1 | / | 60* | / | / | / | -3%
Oc1ccc(/C=N/Nc2cc(N3CCOCC3)nc(N3CCOCC3)n2)cc1O | -25* | 106* | 1 | 6 | 19 | -18%
CCCn1c(C)nc2c(c1=O)c1nc3ccccc3nc1n2-c1ccccc1 | 12 | 54* | -9 | -2 | -1 | 1%
Cc1cccc(C)c1NC(=O)c1ccc(-n2cnnn2)cc1 | / | -7 | / | / | / | /
Cc1ccc2[nH]c3c(c2c1)CN(C(=O)CN(C)CC1OCCO1)CC3 | / | 64* | / | / | / | -5%
O=C(CSCC(=O)N1CCOCC1)Nc1nc(-c2ccccc2)cs1 | -7 | 53* | -5 | 0 | 5 | 2%
O=C(O)CC1S/C(=N/N=C/C=C/c2ccccc2[N+](=O)[O-])NC1=O (centres undefined) | / | -2 | / | / | / | /
O=C1C(NS(=O)(=O)c2ccc(Br)cc2)=C(N2CCCCC2)C(=O)c2ccccc21 | -11 | 58* | -5 | 2 | 38* | 2.4µM*
COCCn1c(SCc2ccc(F)cc2)nc2ccccc2c1=O | -26 | -3 | -22 | -2 | -9 | /
COc1ccc(S(=O)(=O)N2CCCCC2)cc1NC(=O)Cc1ccsc1 | 5 | 51* | -16 | -1 | 4 | -4%
CC1CN(Cc2nc3c(c(=O)n(C)c(=O)n3C)n2CCCc2ccccc2)CC(C)O1 (centres undefined) | / | 109* | / | / | / | 0%
CCN(CC)CCCn1c(=S)[nH]c2ncccc2c1=O | / | 55* | / | / | / | -5%
COc1cc(C(=O)Nc2ccc3nc(N4CCOCC4)sc3c2)cc(OC)c1OC | 2 | 0 | -1 | -1 | 0 | /
C[C@@H]1CN([C@H](C)CO)C(=O)c2cc(NC(=O)C3CCCCC3)ccc2O[C@@H](C)CCCCO[C@@H]1CN(C)C(=O)CCCN(C)C | 2 | / | 18 | 1 | -2 | /
CC(C)CNC(=O)[C@@H]1c2ccccc2C(=O)N(CC23CC4CC(CC(C4)C2)C3)[C@H]1c1ccc(CO)cc1 | / | / | -13 | 2 | -9 | /
CN(c1ccccc1)S(=O)(=O)c1ccc(C(=O)NNC(=O)c2ccccc2)cc1 | 2 | -2 | -6 | 5 | 0 | /
SMILES | rRNA inh HTS | NSD2 HMT inh | RAD52 anneal inh | CASP6 VEID inh | MLL AF4-AF9 inh | AlphaScreen art
O=C1N=C(N2CCOCC2)SC1=Cc1ccco1 | 10 | 1 | -75 | 9 | -63 | /
O=C(NC1CCCC1)c1cc(-c2ccc(Cl)cc2Cl)on1 | 3 | 89* | -10 | / | 2 | -7%
O=C(Nc1cc(S(=O)(=O)Nc2ccc(Cl)cc2)ccc1N1CCCCC1)c1ccc(F)cc1Cl | 1 | -3 | -17 | -3 | -9 | /
COc1ccc(CCC(=O)Nc2ccc(S(=O)(=O)Nc3nccc(C)n3)cc2)cc1 | -1 | 76* | -37 | 58* | 1 | 5%
O=C1CC(C(=O)N2CCc3ccccc32)CN1c1ccccc1 (centres undefined) | 5 | 80* | 1 | 0 | 0 | -2%
CN(C)c1cc(N/N=C\c2ccccc2)nc(N(C)C)n1 | -4 | 103* | 12 | 1 | 26* | 0%
Cc1cc(=O)[nH]c(SCC(=O)Nc2cccc3ccccc23)c1C#N | / | -1 | -30 | 9 | 3 | /
Cc1oc(-c2cccs2)nc1CN1CCN(C2CCCC2)C(CCO)C1 (centres undefined) | 10 | 52* | 3 | -7 | 2 | -2%
O=C(C[C@@H]1C=C[C@@H](NC(=O)C2CC2)[C@H](CO)O1)NCc1ccccc1Cl | 1 | / | -7 | -1 | 0 | /
N=C1/C(=C\c2coc3ccccc3c2=O)C(=O)N=C2SC(c3ccncc3)=NN12 | -15* | 98* | -239 | 41* | -4 | -3%
O=C(NNc1cc(N2CCCC2)nc(N2CCCC2)n1)c1ccc([N+](=O)[O-])cc1 | 11 | 89* | -16 | 0 | 10 | -2%
O=C(CN(C(=O)c1csnn1)c1ccc(F)c(Cl)c1)NC1CCCCC1 | 4 | 88* | -5 | -1 | -1 | 4%
CC(/C=C1\SC(=S)N(NS(=O)(=O)c2ccccc2)C1=O)=C\c1ccccc1 | -43* | 55* | -30 | 22 | 2 | -10%
CC(=O)NC12CC3CC(C1)CC(C(=O)OCC(=O)Nc1c(F)cccc1F)(C3)C2 | 2 | -2 | -3 | 1 | -1 | /
CCOc1ccc2nc3cc(N=Nc4ccc(N)nc4N)ccc3c(N)c2c1 | / | 59* | / | / | / | -12%
COc1ccc2c(c1OC)C(=O)OC2C1c2c(cc3c(c2OC)OCO3)CCN1C (centres undefined) | -6 | / | -11 | -1 | -3 | /
O=C(Nc1ccc(S(=O)(=O)Nc2ncccn2)cc1)C1CC(=O)N(c2ccc(Cl)cc2)C1 (centres undefined) | 1 | 76* | -11 | 6 | 2 | -5%
O=C(O)CC1S/C(=N/N=C/c2ccc(-c3ccc(Cl)cc3[N+](=O)[O-])o2)NC1=O (centres undefined) | / | 60* | / | / | / | -8%
COc1cccc(NC(=O)c2ccc3c(c2)OCCO3)c1 | -4 | 113* | -12 | -2 | -1 | -2%
Cc1ccc(S(=O)(=O)N(C)C[C@@H]2Oc3ccc(NS(=O)(=O)c4ccccc4)cc3CC(=O)N([C@@H](C)CO)C[C@@H]2C)cc1 | 1 | / | 5 | 0 | -8 | /
OC[C@@H]1CN(CCN2CCOCC2)C[C@H](n2cnc3c(NCc4ccc(F)cc4)ncnc32)O1 | 15 | -1 | -5 | -2 | -2 | /
COc1ccc(C2/C(=C(\O)c3cccc(OC)c3)C(=O)C(=O)N2c2ccccn2)cc1 (centres undefined) | 5 | 116* | 0 | 24 | / | -1%
COc1ccc(NC(=O)N(C)C[C@H]2OCCCC[C@H](C)Oc3ccc(NC(=O)Nc4ccc5c(c4)OCO5)cc3C(=O)N([C@@H](C)CO)C[C@H]2C)cc1 | 3 | / | -10 | -4 | 0 | /
C[C@@H]1CN([C@H](C)CO)C(=O)Cc2cc(NC(=O)Nc3cccc4ccccc34)ccc2O[C@@H]1CN(C)S(=O)(=O)c1ccc(Cl)cc1 | 4 | / | 0 | -1 | -1 | /
CC(C)c1ccc(C(C)NC(=S)NC2CCCCC2)cc1 (centres undefined) | -41 | 3 | 7 | 2 | 0 | /
COc1ccc(CCn2c(C)nc3ccccc3c2=O)cc1OC | 6 | -2 | -6 | 3 | -1 | /

Screening results deposited in PubChem by Broad Institute.
